PubChem BioAssay AID588591 (National Center for Advancing Translational Sciences (NCATS), 2011)
The campaign covered roughly 390,000 compounds. About 4,700 (1.2%) were called active. Roughly 4% stayed inconclusive and do not appear here. The full list was thinned out, with actives kept by preference. A number with no mark means an inactive call. The call rests on the fitted dose curve; in most records, active means well fitted inhibition curve with a large enough effect; inconclusive means small, poorly fitted or top-dose-only effect, or another doubt; inactive means no such curve, though single readings can be large or run the other way.
On the % scale 0 is the no-effect control and ±100 the full control effect; potency means the concentration at half of the fitted maximal effect.

These compounds were tested against DNA polymerase eta (Homo sapiens) (UniProt Q9Y253) (assay: qHTS for Inhibitors of Polymerase Eta). Settings: recombinant Pol eta, fluorescent DNA replication assay; series mostly up to 114 µM; activity change, negative = inhibition: at the top concentration.
Chain of DNA polymerase eta (Homo sapiens) (Q9Y253 whole entry, looked up): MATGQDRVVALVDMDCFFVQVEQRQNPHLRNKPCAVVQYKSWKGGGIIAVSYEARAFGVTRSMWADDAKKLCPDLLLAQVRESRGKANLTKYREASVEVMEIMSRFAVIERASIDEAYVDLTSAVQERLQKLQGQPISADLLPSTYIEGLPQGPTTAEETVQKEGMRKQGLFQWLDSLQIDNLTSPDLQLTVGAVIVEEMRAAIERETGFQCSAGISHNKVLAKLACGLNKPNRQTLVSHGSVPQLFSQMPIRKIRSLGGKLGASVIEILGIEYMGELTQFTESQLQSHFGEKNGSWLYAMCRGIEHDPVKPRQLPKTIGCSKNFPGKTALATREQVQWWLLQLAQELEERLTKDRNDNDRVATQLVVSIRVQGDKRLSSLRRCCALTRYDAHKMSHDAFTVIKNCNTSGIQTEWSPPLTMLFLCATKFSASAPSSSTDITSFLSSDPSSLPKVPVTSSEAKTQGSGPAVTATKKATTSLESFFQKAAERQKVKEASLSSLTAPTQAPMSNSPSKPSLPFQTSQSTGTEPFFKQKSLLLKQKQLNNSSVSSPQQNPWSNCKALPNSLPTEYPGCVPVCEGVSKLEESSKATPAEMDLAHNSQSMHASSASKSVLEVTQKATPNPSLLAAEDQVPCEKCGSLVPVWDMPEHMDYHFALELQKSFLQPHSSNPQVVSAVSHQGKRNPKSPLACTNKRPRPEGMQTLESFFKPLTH
Summary of the method: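 Fluorescent replication assay: 50 nM final substrate added after a 15 min room-temperature compound preincubation with 10 nM enzyme. Signal taken at 0 min and again at 10 min.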
In the case of `Cc1nnc(SC(C)C(=O)Nc2ccc(S(=O)(=O)NC3CCCCC3)cc2)s1` (centres undefined), the “activity change, negative = inhibition” value is reported as -4.71%.
With `O=C(c1ccco1)N1CCN(C(=O)c2ccc(COc3ccc(F)cc3)o2)CC1` the “activity change, negative = inhibition” value was -2.04%.
With `CC(=O)c1sc2nc(SCC(=O)N3CCCCC3)[nH]c(=O)c2c1C` the Potency was 10 µM (active).
In the case of `CCC(C)OC(=O)C(C)Oc1ccc(-c2ccccc2)cc1` (centres undefined), the “activity change, negative = inhibition” value is reported as -10.5%.
For `O=C(Nc1ccc(F)cc1)c1cc2c(s1)CCCC2`, the “activity change, negative = inhibition” value was -15%.
For `Cc1cccc(NC(c2cccc(F)c2)c2ccc3ccc(C)nc3c2O)n1` (centres undefined), the “activity change, negative = inhibition” value was -3.84%.
In the case of `CC(C)c1c(O)nc(SCCOc2ccc(Cl)cc2)[nH]c1=O`, the “activity change, negative = inhibition” value is reported as -10.8%.
`COc1ccc(C(=O)Nc2cccc(C(=O)OCc3cc(=O)n4c5c(sc4n3)CCCC5)c2)cc1` was tested, and the “activity change, negative = inhibition” value was -3.82%.
With `O=C(CC1CCCCC1)NCc1ccco1` the “activity change, negative = inhibition” value was -2.88%.
In the case of `Cc1ccc(-c2nn(CCC(=O)Nc3ccc(OC(F)(F)F)cc3)c(=O)c3ccccc23)cc1`, the “activity change, negative = inhibition” value is reported as -7.49%.
With `COc1ccccc1C(=O)N/C(=C/c1ccc2c(c1)OCO2)C(=O)Nc1cccc(C(=O)O)c1` the “activity change, negative = inhibition” value was 0.0459%.
In the case of `CCOc1ccc(-c2nonc2NC(=O)c2oc3ccc(C)cc3c2C)cc1OCC`, the “activity change, negative = inhibition” value is reported as -1.76%.
For `O=C(CCc1ccccc1)NCc1ccc2c(c1)CCN2C(=O)c1ccccc1`, the “activity change, negative = inhibition” value was -3.3%.
With `COc1cc(NC(=O)COC(=O)c2cnc(C)cn2)c(C)cc1[N+](=O)[O-]` the “activity change, negative = inhibition” value was -20.1%.
`O=C(O)CSCc1ccc(C(=O)O)o1` was tested, and the “activity change, negative = inhibition” value was -8.54%.
With `CC(N)=NCc1cccc(CN)c1` the “activity change, negative = inhibition” value was -0.748% [at 57.1 µM].
`CCCNC(=O)CCC(=O)N1Cc2ccccc2Oc2ncccc21` was tested, and the “activity change, negative = inhibition” value was -13.8%.
For `COc1ccc(Cn2ccnc2SCC(=O)NCc2ccco2)cc1`, the “activity change, negative = inhibition” value was -10%.
`CC1(OC(=O)C2CCCC2)C(=O)C=C2C=C(c3ccc(C#N)cc3)OC=C2C1=O` (centres undefined) was tested, and the Potency was 20 µM (active).
`COc1ccc2oc(C(=O)NCC(Cc3ccccc3)N(C)C)c(C)c2c1` (centres undefined) was tested, and the “activity change, negative = inhibition” value was -5.61%.
For `COc1cc(C(=O)N2CCN(C(=O)COc3cccc(C)c3)CC2)cc(OC)c1OC`, the “activity change, negative = inhibition” value was -9.57%.
In the case of `COc1cccc(CNC(=O)CCC(=O)N2CC3CCCN3c3ccccc32)c1` (centres undefined), the “activity change, negative = inhibition” value is reported as 2.47%.
In the case of `CCOc1ccc(C2C(C(=O)Nc3ccc(Cl)cc3)=C(C)Nc3nc(C(F)(F)F)nn32)cc1` (centres undefined), the “activity change, negative = inhibition” value is reported as -0.19%.
For `O=C(O)C1CCN(c2ccc([N+](=O)[O-])cc2[N+](=O)[O-])CC1`, the Potency was 25.1 µM (active).
With `CC(NC(=O)COC(=O)c1ccc(Cl)cc1O)c1ccc(F)cc1` (centres undefined) the “activity change, negative = inhibition” value was -13.8%.
For `CS(=O)(=O)C1=NN2C(=N)/C(=C\c3ccc(OCCOc4ccccc4)cc3)C(=O)N=C2S1`, the Potency was 44.7 µM (active).
With `COc1cccc(-n2ccn(CC(=O)NCc3ccc(C)cc3)c(=O)c2=O)c1` the “activity change, negative = inhibition” value was -16%.
For `Cc1ccc2[nH]c3c(=O)n(CC(=O)NC(C)C)ncc3c2c1`, the “activity change, negative = inhibition” value was -18.8%.
For `O=C(COC(=O)CCC(=O)c1cccs1)NCc1ccco1`, the Potency was 7.08 µM (active).
For `COc1ccccc1C(=O)NC(=O)COC(=O)c1ccco1`, the “activity change, negative = inhibition” value was -6.22%.
In the case of `COc1cc(OC)c(NC(=O)N2CC3CCCN3c3ccccc32)cc1Cl` (centres undefined), the “activity change, negative = inhibition” value is reported as -7.73%.
For `CCNS(=O)(=O)c1cc(-c2nnc(Nc3cccc(C(F)(F)F)c3)c3ccccc23)ccc1C`, the “activity change, negative = inhibition” value was -18.4%.
With `CC(C)c1ccc(NS(=O)(=O)c2ccc3[nH]cc(C(=O)NC4CCCC4)c(=O)c3c2)cc1` the Potency was 31.6 µM (active).
In the case of `COc1ccc(NC(=O)COCc2cc(-c3ccco3)on2)cc1`, the “activity change, negative = inhibition” value is reported as 1.02%.
`O=C(COC(=O)c1cc(=O)[nH]c2ccccc12)Nc1nc(-c2cccc(Br)c2)cs1` was tested, and the “activity change, negative = inhibition” value was -14.7%.
In the case of `COC(=O)c1ccccc1NC(=O)C(Cc1ccccc1)N1Cc2ccccc2C1=O` (centres undefined), the “activity change, negative = inhibition” value is reported as -15.5%.
In the case of `Cc1ccc(NC(=O)c2cc3cc(C)ccc3n2C)cc1`, the “activity change, negative = inhibition” value is reported as -10.6%.
With `Cc1ccc(S(=O)(=O)N2CCC(C(=O)Nc3cc(C)ccc3C)CC2)cc1` the “activity change, negative = inhibition” value was -13.8%.
`Cc1cc(/C=C2\SC(=O)N(C)C2=O)c(C)n1-c1cccc(C(=O)O)c1` was tested, and the Potency was 22.4 µM (active).
For `Cc1cccc(N2CCN(C(=O)CCSCc3ccccc3F)CC2)c1C`, the “activity change, negative = inhibition” value was -12.4%.
For `Cn1ccc(=Nc2ccc(NC(=O)c3ccc(N=c4ccn(C)c5ccc([N+](=O)[O-])cc45)cc3)cc2)cc1`, the Potency was 5.62 µM (active).
`Cc1ccc(C)c(Cn2c(=O)n(CCC(=O)NCc3ccc4c(c3)OCO4)c(=O)c3sccc32)c1` was tested, and the “activity change, negative = inhibition” value was -20.4%.
With `O=C(CSc1nc(O)c(Cc2ccccc2)c(=O)[nH]1)Nc1nc2c(s1)CCCC2` the “activity change, negative = inhibition” value was 11.5%.
For `CCOc1ccc(NC(=O)c2c(NC(=O)Cc3ccccc3)sc3c2CCC(C)C3)cc1` (centres undefined), the “activity change, negative = inhibition” value was -4.12%.
In the case of `CCc1nnc2c3ccccc3nc(N3CCN(c4ccc(C)cc4C)CC3)n12`, the “activity change, negative = inhibition” value is reported as -12.3%.
For `CC(=O)c1ccc(N2CCN(C3C(=O)c4ccccc4N3C(C)=O)CC2)cc1` (centres undefined), the “activity change, negative = inhibition” value was -11.4%.
In the case of `COc1cccc(/C=N/Nc2ccc(S(=O)(=O)Nc3ccccc3C(=O)O)cc2[N+](=O)[O-])c1O`, the Potency is reported as 17.8 µM (active).
`O=c1cc2nc(-c3ccccc3)nc(SCCOc3ccc(Cl)cc3)n2[nH]1` was tested, and the “activity change, negative = inhibition” value was -10.2%.
For `COc1ccc(OCCCC(=O)Nc2nnc(C3CCCO3)s2)cc1` (centres undefined), the “activity change, negative = inhibition” value was -15.4%.
